Results from PubChem BioAssay AID504660 (National Center for Advancing Translational Sciences (NCATS), 2011).
“And” between values parts separate entries of the source, which are not always exact repeats. Equal values may be shown once. Screen size: about 360,000 compounds; about 3,700 (1%) were called active. Cut-off read from the data, not from the text of the source: active = activation above about 30%; inactive = the rest. What follows is part of a selection rich in actives, with near analogues and random picks from the rest.

The compounds below were run against D(1A) dopamine receptor (Homo sapiens) (UniProt P21728) (assay: Allosteric Agonists of the Human D1 Dopamine Receptor: qHTS). Settings: HEK293 T-REx D1 cells, calcium flux, agonist mode; at 2 µM; active compounds read high.
Summary of the method: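 Tetracycline-induced HEK293 TREx D1 cells, force-coupled to calcium signalling, were dye-loaded with a no-wash calcium kit. Compound was pin-added after a 10 s baseline. Fluorescence was read kinetically at 1 cycle/s for 180 s, with calcium rises flagged as agonism.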
Note: 0% is about no effect.

D(1A) dopamine receptor (Homo sapiens), sequence (P21728 whole entry, looked up): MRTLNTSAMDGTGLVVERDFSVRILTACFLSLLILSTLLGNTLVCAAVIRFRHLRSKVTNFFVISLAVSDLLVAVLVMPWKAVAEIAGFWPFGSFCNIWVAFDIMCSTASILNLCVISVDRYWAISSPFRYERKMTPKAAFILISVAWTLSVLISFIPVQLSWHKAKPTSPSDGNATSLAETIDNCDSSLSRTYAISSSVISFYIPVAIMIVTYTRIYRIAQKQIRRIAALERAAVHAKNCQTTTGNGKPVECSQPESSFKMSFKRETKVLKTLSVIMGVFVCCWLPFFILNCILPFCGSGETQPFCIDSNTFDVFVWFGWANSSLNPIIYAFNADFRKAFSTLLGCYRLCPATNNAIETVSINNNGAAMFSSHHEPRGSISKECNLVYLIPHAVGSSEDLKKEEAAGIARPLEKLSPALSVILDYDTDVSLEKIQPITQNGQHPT

SMILES | activation
CC(NC(=S)Nc1ccc(S(N)(=O)=O)cc1)c1ccc2c(c1)OCO2 (stereo not drawn) | 3.07% (inactive)
Cc1cc(C)cc(NS(=O)(=O)c2cc3c(cc2C)NC(=O)CO3)c1 | 3.6% (inactive)
O=C(CCNS(=O)(=O)c1ccccc1)NCCSc1ccc(Br)cc1 | 11.3% (inactive)
COc1cccc(C(=O)c2sc3nc(-c4ccccc4)cc(C(F)(F)F)c3c2N)c1 | 171% (active)
COc1ccc(-c2nc3nc(C)cc(C)n3c2Nc2c(C)cccc2C)cc1 | 7.65% (inactive)
CCOC(=O)CC1C(=O)NCCN1c1nc2c(C)cccn2c(=O)c1/C=C1\SC(=S)N(C(C)CC)C1=O (stereo not drawn) | 265% (active)
Cc1cccc2cc3c(N)c(C(=O)N4CCCc5ccccc54)sc3nc12 | 60.4% (active)
Cc1cc(C(=O)NC2CCN(Cc3ccccc3)CC2)n[nH]1 | 1.69% (inactive)
COc1ccc(/C=C(/NC(=O)c2ccco2)C(=O)Nc2ccc(C(C)=O)cc2)cc1 | -0.901% (inactive)
CCCN(CCC)S(=O)(=O)c1ccc(C(=O)N2CC3CCC(CC3)C2)cc1 | 37.1% (active)
COc1ccc(OC)c(NC(=O)CSC2=Nc3ccccc3C3=NC(CC(=O)NCCc4ccccc4)C(=O)N23)c1 (stereo not drawn) | 1.84% (inactive)
Cc1cccc(C(=O)Nc2ccc(-c3nc4ccccc4s3)c(C)c2)c1 | 6.34% (inactive)
COC(=O)c1scc(-c2ccccc2)c1S(=O)(=O)Nc1ccccc1 | 3.73% (inactive)
CCn1cc(CN2CCC(C(=O)Nc3cccc(-c4cccc(Cl)c4)c3)CC2)c(C)n1 | 17.5% (inactive)
COc1cc(CN2CCC(n3nccc3NC(=O)CCCc3ccccc3)CC2)ccc1O | 0.415% (inactive)
CCCn1c2ccccc2c2cnn(CC(=O)NCCCOC(C)C)c(=O)c21 | -0.0904% (inactive)
CCCCCCn1nnc2sc(-c3ccccc3)cc2c1=O | 2.52% (inactive)
Cc1ccc(CN2CCC(n3nccc3NC(=O)CCCc3ccccc3)CC2)o1 | 1.76% (inactive)
CCOCCCNC(=O)c1ccc2nc(CCc3ccccc3)oc2c1 | 0.808% (inactive)
Cc1cc(C)cc(OCC(=O)NCc2cc(C)nc3ccccc23)c1 | -0.104% (inactive)
CCc1ccc(S(=O)(=O)Nc2cc3c(C(=O)OCc4ccccc4)c(C)oc3c3ccccc23)cc1 | 5.87% (inactive)

SMILES | activation
CC(C)CC(NS(=O)(=O)c1ccc2c(c1)oc(=O)n2C)C(=O)NCc1ccccc1Cl (stereo not drawn) | 3.12% (inactive)
Cc1ccc(-c2cc(N)n(Cc3cccc(Cl)c3)n2)cc1 | -0.135% (inactive)
Cc1cc(C)c(NC(=O)C[N+](C)(C)CC(O)COc2cccc3ccccc23)c(C)c1 (stereo not drawn) | 62.2% (active)
CC(=O)c1cccc(NC(=O)CSc2nc3c(c(=O)[nH]2)CCC3)c1 | 1.96% (inactive)
O=C(NCCc1ccccc1)c1ccc2c(c1)N(Cc1ccccc1)C(=O)c1ccccc1S2(=O)=O | 5.9% (inactive)
O=C(CCN1C(=O)COc2ccccc21)NCCCN1CCN(c2ccc(F)cc2)CC1 | -0.0538% (inactive)
Cc1nc(C(=O)Nc2ccc(Cl)cc2)sc1C1(C)CC(c2ccccc2)=NO1 (stereo not drawn) | 6.69% (inactive)
Cc1ccccc1S(=O)(=O)N1[C@@H](c2cccc(Cl)c2)C(C(=O)O)=CC[C@H]1c1ccc(Cl)cc1 | 2.18% (inactive)
O=C(NCCN1C(=O)S/C(=C\c2cccnc2)C1=O)c1ccc(S(=O)(=O)N2CCCC2)cc1 | 1.07% (inactive)
Cc1ccc(C)c(N2C(=O)N(Cc3c(F)cccc3Cl)c3ccccc3S2(=O)=O)c1 | 5.6% (inactive)
COc1cc(C(=O)NCc2ccncc2)cc(Br)c1OCc1ccccc1 | 62.9% (active)
C=CCC(NC(=O)Cc1ccccc1)C(=O)NCCC (stereo not drawn) | -1.62% (inactive)
O=C(CSc1ncc(CO)n1Cc1ccc(F)cc1)NCc1ccco1 | 1.99% (inactive)
O=S(=O)(c1ccc(OCC(O)CN2CCN(c3ccccc3Cl)CC2)cc1)N1CCOCC1 (stereo not drawn) | 105% (active)
Cc1cccc(NC(=O)c2cccc(C(=O)Nc3cccc(C)c3C)n2)c1C | 2.25% (inactive)
O=C(Cn1nc(Cc2cccnc2)c2ccccc2c1=O)NCC1COc2ccccc2O1 (stereo not drawn) | 0.536% (inactive)
COc1cccc(NS(=O)(=O)c2ccc3[nH]cc(C(=O)NCCCOC(C)C)c(=O)c3c2)c1 | 122% (active)
COc1ccccc1Nc1cc(C(=O)NCCCN(C)C2CCCCC2)c2ccccc2n1 | 183% (active)
N#Cc1c(-c2ccccc2)nc(SCc2cccc(C(F)(F)F)c2)[nH]c1=O | 42.4% (active)
CC(NC(=O)COC(=O)c1ccc(Cl)cc1O)c1ccc(F)cc1 (stereo not drawn) | 40% (active)
COC(=O)c1cccc(NC(=O)CSc2nc(C)cc(=O)[nH]2)c1 | 1.14% (inactive)

SMILES | activation
Cc1cccc(C)c1Nc1c(-c2ccccc2O)nc2ncccn12 | -0.792% (inactive) and 1.73% (inactive)
CCN(Cc1ccccc1)Cc1c(O)ccc2c(=O)c(-c3ccc(Cl)cc3Cl)coc12 | -1.31% (inactive)
O=C(CCc1ccccc1)Nc1nn[nH]n1 | 3.14% (inactive)
CCOC(=O)c1cc2c(=O)n3ccccc3nc2n(Cc2ccco2)c1=NC(=O)c1ccc(F)cc1 | -0.478% (inactive)
CCn1c(CN2CCC(C)CC2)nc2cc(NC(=O)c3ccccc3[N+](=O)[O-])ccc21 | 0.209% (inactive)
Cc1ccc(C)c(NC(=O)Cn2ccn(-c3ccc(F)cc3)c(=O)c2=O)c1 | 10.6% (inactive)
Cc1ccc(Cn2c(=O)n(Cc3nc(-c4ccccc4)no3)c(=O)c3cc4c(cc32)OCO4)cc1 | -0.256% (inactive)
CCOc1ccc(C(=O)NC2CCN(C(=O)Nc3ccccc3OC)CC2)cc1 | 0.137% (inactive)
COc1ccc(C(=O)N2CCC(c3nc4ccccc4o3)CC2)cc1 | 0.0167% (inactive)
Cc1ccc(Cl)cc1NC(=O)CCC(=O)N1CC(C)Sc2ccccc21 (stereo not drawn) | 0.39% (inactive)
O=C(c1ccc(Br)cc1)N(Cc1cccs1)c1ccc(F)cc1 | 9.82% (inactive)
CN(c1ccccc1)c1ccc(/C=c2\s/c(=C(/C#N)C(=O)C(C)(C)C)n(Cc3ccco3)c2=O)cc1 | 86% (active)
CCOC(=O)c1c(C)[nH]c(CCC(=O)NCCCN2CCN(c3cc(C)ccc3C)CC2)c1C | 22.5% (inactive)
CN1CCOc2cc(S(=O)(=O)N3CCN(S(=O)(=O)c4c(F)cccc4F)CC3)cnc21 | 1.83% (inactive)
CCc1ccccc1N1C(=O)CN(S(=O)(=O)CC)CC1(C)C(=O)NC1CCCCC1 (stereo not drawn) | 0.155% (inactive)
CCN1CCN(c2ncc3c(n2)CC(c2ccccc2O)CC3=O)CC1 (stereo not drawn) | 9.15% (inactive)
CCOc1ccccc1CNC(=O)c1cnc2c(-c3ccc(OCC)c(OCC)c3)c(C)nn2c1C | 1.83% (inactive)
CS(=O)(=O)c1ccc(-c2nnc(NC(=O)c3ccc4c(c3)OCCO4)o2)cc1 | 2.14% (inactive)
COc1ccccc1CNC(=O)CCn1c(=O)c2ccccc2n(CC(=O)Nc2ccc(Br)cc2F)c1=O | 0.0005% (inactive)
COc1ccc(C(=O)NC(=S)NNC(=O)c2c(-c3ccccc3)noc2C)cc1 | 86.2% (active)
CCOC(=O)c1c(NC(=O)NC(C)(C)C)sc2c1CCN(C)C2 | 3.08% (inactive)

SMILES | activation
Cc1c(-c2nsc(NC(=O)c3cccc(Cl)c3)n2)nnn1-c1ccccc1C(F)(F)F | 6.51% (inactive)
CC(=O)c1c(C)n(S(=O)(=O)c2ccc(Cl)cc2)c2ccc(NS(=O)(=O)c3ccc(Cl)cc3)cc12 | 2.47% (inactive)
Cc1ccc(-n2ncc3c(N4CCC(C(N)=O)CC4)ncnc32)cc1 | -2.06% (inactive)
C=CCSc1nnc(N2C(=O)C(O)=C(C(=O)c3ccco3)C2c2ccc(F)cc2)s1 (stereo not drawn) | 54.8% (active)
O=C(NC1CC1)C1=C[C@H](c2c[nH]c3ccccc23)C[C@H](OCc2ccc(CO)cc2)O1 | 7.93% (inactive)
Cc1cc(=O)n(CC(=O)Nc2cccc([N+](=O)[O-])c2)c(-n2nc(C)cc2C)n1 | -0.478% (inactive)
O=C(Nc1ccccc1)N1CCN(C2c3ccccc3-c3ccccc32)CC1 | 35.4% (active)
CCc1ccc(NC(=O)C2CCCN2S(=O)(=O)c2ccc3nc(-c4ccccc4)[nH]c3c2)cc1 (stereo not drawn) | 0.736% (inactive)
Cc1ccc(NC(=O)C(C)c2cccc(C(=O)c3ccccc3)c2)cc1 (stereo not drawn) | 18.8% (inactive)
COc1cccc(NC(=O)C2CCN(c3cc(C)nc4c(-c5ccc(Cl)cc5)c(C)nn34)CC2)c1 | 0.702% (inactive)
COc1ccc(CNc2nc(-c3ccc(Cl)cc3)cc(C(F)(F)F)n2)cc1 | 41.5% (active)
CCOC(=O)/C(C#N)=C/c1ccc(N2CCN(Cc3ccccc3)CC2)cc1 | 46.5% (active)
CCc1c(C)sc(NC(=O)C2c3ccccc3Oc3ccccc32)c1C(=O)OC(C)C | -0.651% (inactive)
COc1ccc(CCNC(=O)C2CCCN(Cc3nc(-c4cccc(Cl)c4)oc3C)C2)cc1OC (stereo not drawn) | 19.6% (inactive)
CCc1ccccc1NC(=O)c1ccc(F)c(S(=O)(=O)NC2CCCCCC2)c1 | -1.43% (inactive)
O=C(NC1CCCC1)c1cc(-c2ccccc2)on1 | 0.117% (inactive)
O=C(Nc1ccccc1C(F)(F)F)c1cc(-c2ccc(O)cc2)on1 | 76.6% (active)
Cc1ccc(C)c(CN2CCC(CNC(=O)Nc3ccc(C)c(F)c3)CC2)c1 | 26.2% (inactive)
CC(C)OCCCn1c(SCC(=O)c2ccccc2)nc2c(sc3ccccc32)c1=O | -1.31% (inactive)
CC1(c2ccc(Cl)cc2)NC(=O)N(CC(=O)c2ccc3c(c2)OCO3)C1=O (stereo not drawn) | 53.1% (active)
